The full data set covers some 7,900 targets. This sample favours those with a hit. About 0.6% of all pairs of compound and target were hits. A number with no mark means an inactive call.
Legend:
Assay in all cases: log2 fold change, soluble protein after heating vs DMSO (PISA); higher = thermal stabilisation; K562 cells, 10 uM, 30 min; active = over 0.2 and 3.5 SD of the protein, either way, in both replicates (recomputed)
erlotinib = compound: C#Cc1cccc(Nc2ncnc3cc(OCCOC)c(OCCOC)cc23)c1 [erlotinib]
Outline: (§1)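 Quantification of soluble protein used TMTpro 16plex LC-MS/MS, with channel sums equalised. Samples were the supernatant after 21,000xg for 90 min of pooled aliquots from K562 cells (2×10^6 cells/mL) treated with 10 μM compound for 30 min, heated for 3 min over 48°C-58°C, and extracted in PBS with 0.5% NP-40 at 4°C. Values, from duplicates, describe thermal stability against control samples on a log2 fold-change scale.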

[1] = compound: C/C(=N\NC(=O)C1=CC(=CC=C1)S(=O)(=O)N2CCOCC2)/C3=C(C=CC(=C3)Cl)O
Outline: as §1

[2] = compound: C1=CC(=C(C=C1Cl)C2=NC3=NC=CN=C3C(=N2)NC4=CC=NC=C4)F
Outline: as §1

[3] = compound: C1=CC(=CC=C1C2=NC3=C(N2)C=C(C=C3)C(=O)N)OC4=CC=C(C=C4)Cl
Outline: as §1

[4] = compound: C1=CC2=C(C=CC(=C2)/C=C\3/C(=O)NC(=NCC4=CC=CS4)S3)N=C1
Outline: as §1

[5] = compound: C1=CC2=NC=CN=C2C=C1/C=C/3\C(=O)NC(=O)S3
Outline: as §1

[6] = compound: C1=CC=C(C=C1)C2=NC(=C(N2)C3=CC=NC=C3)C4=CC(=C(C=C4)Cl)O
Outline: as §1

[7] = compound: C1=CC=C2C(=C1)C3=NNC4=CC=CC(=C43)C2=O
Outline: as §1

[8] = compound: C1CCN(C1)C(=O)NC2=CC=CC(=C2)NC3=NC=C(C(=N3)NCCC4=CN=CN4)Br
Outline: as §1

[9] = compound: C1CN(CCC1(CC2=CC=C(C=C2)Cl)N)C3=NC=NC4=C3C=CN4
Outline: as §1

UniProt Q5TFE4, sequence (Q5TFE4 whole entry, looked up): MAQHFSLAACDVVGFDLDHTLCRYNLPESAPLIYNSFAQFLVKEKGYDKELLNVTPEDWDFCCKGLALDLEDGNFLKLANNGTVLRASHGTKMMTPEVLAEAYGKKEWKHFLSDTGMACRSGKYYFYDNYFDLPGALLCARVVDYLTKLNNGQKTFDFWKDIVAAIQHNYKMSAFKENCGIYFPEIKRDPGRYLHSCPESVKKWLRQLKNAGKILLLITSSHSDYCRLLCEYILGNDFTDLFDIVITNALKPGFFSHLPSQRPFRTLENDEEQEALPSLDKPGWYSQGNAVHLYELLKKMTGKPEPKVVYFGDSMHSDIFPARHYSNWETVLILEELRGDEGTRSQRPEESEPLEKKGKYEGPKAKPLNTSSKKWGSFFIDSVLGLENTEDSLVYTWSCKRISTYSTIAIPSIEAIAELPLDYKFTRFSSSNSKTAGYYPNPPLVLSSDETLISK
UniProt Q9H3P2, sequence (Q9H3P2 whole entry, looked up): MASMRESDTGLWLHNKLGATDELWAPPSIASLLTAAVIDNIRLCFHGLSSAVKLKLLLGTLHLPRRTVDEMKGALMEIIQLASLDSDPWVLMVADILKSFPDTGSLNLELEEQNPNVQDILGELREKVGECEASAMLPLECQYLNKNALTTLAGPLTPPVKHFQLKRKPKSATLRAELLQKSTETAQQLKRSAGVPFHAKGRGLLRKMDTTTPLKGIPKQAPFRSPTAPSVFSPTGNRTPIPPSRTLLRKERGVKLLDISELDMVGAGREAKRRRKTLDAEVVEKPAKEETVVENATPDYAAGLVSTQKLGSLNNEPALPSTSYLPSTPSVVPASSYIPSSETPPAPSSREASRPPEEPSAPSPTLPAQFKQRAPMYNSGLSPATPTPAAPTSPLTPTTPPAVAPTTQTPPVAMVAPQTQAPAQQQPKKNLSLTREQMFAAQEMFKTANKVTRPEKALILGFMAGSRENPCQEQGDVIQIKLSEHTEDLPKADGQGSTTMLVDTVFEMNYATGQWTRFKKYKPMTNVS
UniProt Q15738, sequence (Q15738 whole entry, looked up): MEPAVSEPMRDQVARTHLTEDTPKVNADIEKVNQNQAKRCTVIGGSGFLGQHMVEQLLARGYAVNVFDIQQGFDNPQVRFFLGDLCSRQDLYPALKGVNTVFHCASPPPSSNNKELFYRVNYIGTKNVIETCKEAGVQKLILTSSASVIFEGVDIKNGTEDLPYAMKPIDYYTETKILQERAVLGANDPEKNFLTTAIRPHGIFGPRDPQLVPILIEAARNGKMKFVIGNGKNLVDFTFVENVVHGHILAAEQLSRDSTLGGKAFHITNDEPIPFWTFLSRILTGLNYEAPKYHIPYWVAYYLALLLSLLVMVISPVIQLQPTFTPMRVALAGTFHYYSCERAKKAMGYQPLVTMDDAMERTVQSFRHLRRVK
UniProt Q15014, sequence (Q15014 whole entry, looked up): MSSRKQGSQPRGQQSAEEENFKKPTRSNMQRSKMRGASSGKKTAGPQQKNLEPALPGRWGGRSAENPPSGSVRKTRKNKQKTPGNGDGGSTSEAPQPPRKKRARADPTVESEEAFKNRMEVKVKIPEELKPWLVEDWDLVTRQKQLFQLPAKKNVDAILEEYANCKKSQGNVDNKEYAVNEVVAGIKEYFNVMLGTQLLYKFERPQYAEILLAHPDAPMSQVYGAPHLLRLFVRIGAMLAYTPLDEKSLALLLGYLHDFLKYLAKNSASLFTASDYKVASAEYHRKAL
UniProt Q9Y2X3, sequence (Q9Y2X3 whole entry, looked up): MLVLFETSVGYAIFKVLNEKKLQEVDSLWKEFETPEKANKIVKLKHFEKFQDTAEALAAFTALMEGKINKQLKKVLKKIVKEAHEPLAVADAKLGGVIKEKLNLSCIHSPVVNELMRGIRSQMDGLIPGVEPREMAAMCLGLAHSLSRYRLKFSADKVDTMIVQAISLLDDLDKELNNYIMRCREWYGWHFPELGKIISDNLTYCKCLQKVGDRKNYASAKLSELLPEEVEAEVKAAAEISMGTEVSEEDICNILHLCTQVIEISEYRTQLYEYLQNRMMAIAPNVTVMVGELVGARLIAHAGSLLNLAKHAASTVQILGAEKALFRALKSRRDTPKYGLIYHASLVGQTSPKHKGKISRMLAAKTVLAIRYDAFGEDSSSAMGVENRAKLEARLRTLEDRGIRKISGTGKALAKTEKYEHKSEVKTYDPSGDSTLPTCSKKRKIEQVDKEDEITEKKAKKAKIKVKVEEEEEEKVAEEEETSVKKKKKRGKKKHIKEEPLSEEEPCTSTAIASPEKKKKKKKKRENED
UniProt Q12968, sequence (Q12968 whole entry, looked up): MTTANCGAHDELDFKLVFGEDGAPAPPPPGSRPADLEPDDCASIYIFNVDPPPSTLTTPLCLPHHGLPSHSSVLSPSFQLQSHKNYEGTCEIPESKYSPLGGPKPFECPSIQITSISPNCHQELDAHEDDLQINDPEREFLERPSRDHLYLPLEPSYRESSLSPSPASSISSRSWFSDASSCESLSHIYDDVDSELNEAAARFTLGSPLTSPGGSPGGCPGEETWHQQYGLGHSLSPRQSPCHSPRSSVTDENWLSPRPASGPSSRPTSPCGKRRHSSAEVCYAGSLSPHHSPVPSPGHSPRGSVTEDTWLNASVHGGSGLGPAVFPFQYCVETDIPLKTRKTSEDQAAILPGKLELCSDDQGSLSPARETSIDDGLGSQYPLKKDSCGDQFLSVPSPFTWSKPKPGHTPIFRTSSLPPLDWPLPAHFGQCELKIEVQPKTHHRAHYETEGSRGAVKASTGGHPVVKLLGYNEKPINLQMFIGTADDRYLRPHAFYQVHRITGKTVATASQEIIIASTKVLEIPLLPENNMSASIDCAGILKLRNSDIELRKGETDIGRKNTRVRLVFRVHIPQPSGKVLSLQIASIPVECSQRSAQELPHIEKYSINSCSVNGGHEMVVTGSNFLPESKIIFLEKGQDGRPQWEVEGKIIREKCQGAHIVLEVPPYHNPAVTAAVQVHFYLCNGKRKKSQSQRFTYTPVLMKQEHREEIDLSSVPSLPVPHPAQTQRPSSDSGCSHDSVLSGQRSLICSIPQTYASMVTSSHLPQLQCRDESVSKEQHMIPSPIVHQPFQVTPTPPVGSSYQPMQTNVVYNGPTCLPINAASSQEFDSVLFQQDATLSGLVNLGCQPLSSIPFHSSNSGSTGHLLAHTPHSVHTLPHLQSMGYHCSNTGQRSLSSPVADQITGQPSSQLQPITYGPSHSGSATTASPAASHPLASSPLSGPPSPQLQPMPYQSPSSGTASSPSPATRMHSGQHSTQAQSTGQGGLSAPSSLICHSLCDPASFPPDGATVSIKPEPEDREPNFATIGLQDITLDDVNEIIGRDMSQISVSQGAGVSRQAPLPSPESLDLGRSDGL
UniProt Q9ULX3, sequence (Q9ULX3 whole entry, looked up): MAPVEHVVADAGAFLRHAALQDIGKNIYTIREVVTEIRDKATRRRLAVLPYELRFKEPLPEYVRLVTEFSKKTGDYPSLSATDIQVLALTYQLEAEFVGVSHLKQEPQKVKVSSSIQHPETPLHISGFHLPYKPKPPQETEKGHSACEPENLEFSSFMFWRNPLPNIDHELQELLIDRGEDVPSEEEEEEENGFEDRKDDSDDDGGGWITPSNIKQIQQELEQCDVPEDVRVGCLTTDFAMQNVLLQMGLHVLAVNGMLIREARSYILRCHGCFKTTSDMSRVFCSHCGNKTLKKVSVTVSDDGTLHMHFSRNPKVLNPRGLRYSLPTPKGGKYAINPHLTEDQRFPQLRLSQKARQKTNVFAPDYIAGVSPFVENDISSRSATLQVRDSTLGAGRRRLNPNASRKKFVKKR
UniProt O15118, sequence (O15118 whole entry, looked up): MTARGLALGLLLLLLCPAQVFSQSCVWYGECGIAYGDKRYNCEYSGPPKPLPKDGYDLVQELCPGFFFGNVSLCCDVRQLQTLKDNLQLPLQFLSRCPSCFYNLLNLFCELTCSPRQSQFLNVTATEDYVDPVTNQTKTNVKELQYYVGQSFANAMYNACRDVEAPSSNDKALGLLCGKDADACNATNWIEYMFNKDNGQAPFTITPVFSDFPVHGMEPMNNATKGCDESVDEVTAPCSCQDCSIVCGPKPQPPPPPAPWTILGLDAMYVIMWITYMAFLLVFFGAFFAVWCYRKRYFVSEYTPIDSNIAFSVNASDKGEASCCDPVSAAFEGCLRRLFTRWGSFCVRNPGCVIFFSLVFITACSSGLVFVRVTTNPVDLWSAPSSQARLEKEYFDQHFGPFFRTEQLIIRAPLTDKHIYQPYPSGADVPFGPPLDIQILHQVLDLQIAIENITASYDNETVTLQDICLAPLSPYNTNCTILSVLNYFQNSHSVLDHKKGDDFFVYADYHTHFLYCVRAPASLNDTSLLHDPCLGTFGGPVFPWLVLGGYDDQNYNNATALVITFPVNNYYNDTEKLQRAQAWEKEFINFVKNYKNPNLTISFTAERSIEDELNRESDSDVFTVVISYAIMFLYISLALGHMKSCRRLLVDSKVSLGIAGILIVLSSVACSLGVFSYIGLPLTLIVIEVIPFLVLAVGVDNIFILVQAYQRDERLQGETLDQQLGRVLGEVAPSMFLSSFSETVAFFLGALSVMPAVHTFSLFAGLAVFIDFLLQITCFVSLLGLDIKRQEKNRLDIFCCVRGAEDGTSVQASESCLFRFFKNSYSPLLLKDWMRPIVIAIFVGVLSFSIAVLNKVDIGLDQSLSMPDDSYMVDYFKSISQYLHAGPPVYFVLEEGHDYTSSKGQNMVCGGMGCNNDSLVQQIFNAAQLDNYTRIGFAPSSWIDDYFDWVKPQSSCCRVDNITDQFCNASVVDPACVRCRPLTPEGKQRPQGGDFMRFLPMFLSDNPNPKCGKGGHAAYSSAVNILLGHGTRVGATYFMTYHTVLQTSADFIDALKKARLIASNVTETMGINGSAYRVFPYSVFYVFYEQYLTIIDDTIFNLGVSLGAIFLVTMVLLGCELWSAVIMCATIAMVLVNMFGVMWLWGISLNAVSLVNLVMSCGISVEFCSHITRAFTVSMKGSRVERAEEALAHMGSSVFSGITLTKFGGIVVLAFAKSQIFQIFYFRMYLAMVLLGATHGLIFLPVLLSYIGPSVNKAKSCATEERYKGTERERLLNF

| Target | log2 fold change (erlotinib) | log2 fold change [1] | log2 fold change [2] | log2 fold change [3] | log2 fold change [4] | log2 fold change [5] | log2 fold change [6] | log2 fold change [7] | log2 fold change [8] | log2 fold change [9] |
| --- | --- | --- | --- | --- | --- | --- | --- | --- | --- | --- |
| NSUN2 (UniProt Q08J23) | -0.017 | 0.137 | -0.002 | 0.038 | -0.018 | 0.006 | -0.052 | -0.112 | -0.067 | 0.064 |
| NELFA (UniProt Q9H3P2) | 0.21 | 0.231 | 0.059 | -0.061 | 0.073 | 0.111 | 0.048 | 0 | -0.323 | -0.028 |
| NQO1 (UniProt P15559) | -0.064 | 0.037 | 0.089 | -0.002 | -0.06 | -0.005 | -0.014 | 0.269 (active) | -0.015 | 0.065 |
| MSH2 (UniProt P43246) | 0.038 | 0.109 | 0.066 | -0.004 | 0.037 | 0.025 | -0.016 | 0.035 | -0.064 | -0.059 |
| NFATC2 (UniProt Q13469) | -0.049 | 0.147 | -0.002 | 0.012 | 0.04 | -0.132 | 0.053 | -0.109 | -0.201 | 0.007 |
| NDUFB10 (UniProt O96000) | -0.009 | -0.067 | 0.018 | 0.03 | 0.06 | 0.025 | -0.038 | -0.021 | 0.026 | 0.045 |
| NOP58 (UniProt Q9Y2X3) | -0.013 | 0.001 | -0.332 | -0.001 | -0.043 | 0.034 | -0.055 | -0.126 | -0.156 | -0.143 |
| NT5DC1 (UniProt Q5TFE4) | 0.071 | 0.001 | 0.087 | -0.019 | 0.087 | -0.008 | 0.02 | 0.02 | 0.008 | 0.028 |
| MRPS26 (UniProt Q9BYN8) | -0.081 | 0.004 | 0.004 | 0.157 | 0.038 | 0.088 | -0.042 | 0.06 | -0.19 | 0.024 |
| NFATC3 (UniProt Q12968) | 0.121 | 0.197 | 0.024 | 0 | 0.039 | -0.013 | -0.019 | -0.101 | -0.01 | -0.027 |
| MORF4L2 (UniProt Q15014) | -0.114 | -0.056 | -0.181 | 0.02 | -0.03 | 0.002 | -0.108 | -0.039 | -0.108 | -0.051 |
| NR2C2AP isoform 2 (UniProt Q86WQ0) | 0.032 | 0.028 | -0.013 | 0.048 | 0.041 | 0.026 | -0.08 | -0.134 | -0.089 | -0.013 |
| NAA11 (UniProt Q9BSU3) | -0.023 | -0.012 | -0.033 | 0.06 | 0.158 | -0.207 | -0.023 | -0.032 | -0.108 | 0.167 |
| MSTO1 (UniProt Q9BUK6) | 0.031 | 0.06 | 0.075 | -0.044 | -0.003 | 0.007 | 0.038 | 0.043 | 0.011 | -0.041 |
| NPC1 (UniProt O15118) | 0.027 | -0.033 | -0.004 | 0.025 | -0.01 | 0.028 | 0.011 | -0.027 | 0.058 | 0.069 |
| MRPS24 (UniProt Q96EL2) | -0.175 | 0.022 | -0.032 | 0.062 | 0.016 | -0.02 | 0.01 | 0.039 | 0.071 | -0.1 |
| NFYC (UniProt Q13952) | 0.014 | 0.004 | 0.016 | -0.006 | 0.059 | 0.007 | 0.007 | 0.01 | -0.034 | -0.042 |
| OXSM (UniProt Q9NWU1) | -0.079 | 0.024 | 0.005 | 0.055 | -0.052 | -0.001 | 0.053 | -0.034 | -0.042 | 0.019 |
| NOP2 isoform 4 (UniProt P46087) | -0.17 | -0.261 | -0.349 | -0.064 | -0.045 | 0.272 | -0.255 | 0.078 | 0.023 | 0.006 |
| MIS12 (UniProt Q9H081) | 0.103 | 0.083 | 0.012 | 0.002 | 0.107 | 0.052 | -0.063 | -0.018 | -0.16 | -0.016 |
| MRPS21 (UniProt P82921) | 0.014 | -0.04 | -0.096 | 0.042 | -0.241 | -0.138 | -0.019 | 0.297 | -0.091 | -0.07 |
| NDUFA7 (UniProt O95182) | -0.001 | -0.033 | 0.085 | 0.078 | -0.003 | 0.021 | 0 | 0.036 | 0.005 | 0.01 |
| NANS (UniProt Q9NR45) | -0.016 | 0.031 | 0.066 | -0.022 | 0.028 | 0.023 | 0.036 | 0.02 | 0.016 | 0.022 |
| NSDHL (UniProt Q15738) | -0.007 | 0.107 | 0.047 | 0.021 | 0 | -0.149 | 0.065 | 0.059 | -0.039 | -0.005 |
| NELFB isoform 2 (UniProt Q8WX92) | 0.046 | 0.151 | 0 | -0.036 | 0.054 | 0.07 | -0.049 | 0.01 | -0.075 | -0.025 |
| MNAT1 (UniProt P51948) | 0.01 | 0.04 | -0.066 | 0.012 | -0.012 | 0.008 | 0.002 | -0.002 | -0.067 | -0.01 |
| MRPS27 isoform 2 (UniProt Q92552) | -0.044 | -0.058 | 0.018 | 0.061 | 0.056 | 0.024 | 0.074 | 0.086 | -0.048 | -0.106 |
| NOB1 (UniProt Q9ULX3) | 0.048 | 0.061 | -0.106 | 0.017 | -0.025 | -0.08 | 0.081 | 0.053 | 0.045 | -0.078 |
| MTFR1L (UniProt Q9H019) | -0.002 | -0.013 | -0.202 | 0.064 | -0.001 | -0.03 | 0.077 | 0.13 | 0.036 | -0.027 |
